Among all 650,000 compounds or so, about 6,800 (1%) were called active. What follows is part of a selection rich in actives, with near analogues and random picks from the rest. A number with no mark means an inactive call. Cut-off read from the data, not from the text of the source: active = activation above about 4.9%; inactive = the rest.
biological target: G-protein coupled receptor 151 (Homo sapiens) (UniProt Q8TDV0); assay: activates the human receptor GPR151, primary screen, cell-based, PathHunter beta-arrestin, luminescence (AID 1508602); conditions: PathHunter beta-arrestin GPR151 cells, at 11.2 µM, stronger effect = higher value;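 note: 0% = median of compound wells and 100% = cells with positive control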
Sequence (Q8TDV0 whole entry, looked up): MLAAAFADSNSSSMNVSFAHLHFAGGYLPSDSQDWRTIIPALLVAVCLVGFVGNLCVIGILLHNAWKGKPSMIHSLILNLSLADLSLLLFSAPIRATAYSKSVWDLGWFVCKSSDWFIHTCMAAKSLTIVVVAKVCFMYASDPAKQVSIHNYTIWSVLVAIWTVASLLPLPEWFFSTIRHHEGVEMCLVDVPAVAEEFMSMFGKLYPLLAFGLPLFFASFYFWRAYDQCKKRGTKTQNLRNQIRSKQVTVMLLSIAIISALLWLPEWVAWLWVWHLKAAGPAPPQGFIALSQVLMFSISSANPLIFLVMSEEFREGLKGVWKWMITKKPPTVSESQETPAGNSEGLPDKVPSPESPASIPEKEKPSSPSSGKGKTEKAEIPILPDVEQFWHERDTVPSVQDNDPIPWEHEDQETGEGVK

SMILES | activation
Cc1ccc(NCc2ccccc2CO)cc1 | -5.47%
COc1ccc(Nc2nc(-c3ccc(F)cc3)cs2)c(OC)c1 | 13.1% (active)
Cc1ccc(N=Cc2c(O)[nH]c(=S)[nH]c2=O)cc1C | 0.392%
CC(=O)NS(=O)(=O)c1ccc(NC(=O)/C=C/c2ccccc2Cl)cc1 | 0.647%
CCOC(=O)C1=C(C)N=c2s/c(=C\c3cccc(OC)c3OCC)c(=O)n2C1c1ccccc1OC(C)C (configuration not stated) | 2.86%
CCn1c(SCC(=O)O)nc2sc3c(c2c1=O)CC(C)(C)OC3 | -0.501%
Cc1ccc(N2C(=O)CC(N3CCC(Cc4ccccc4)CC3)C2=O)cc1Cl (configuration not stated) | -0.328%
COC(=O)c1cc(CNC(=O)c2cc3ncccn3n2)cc(NC(=O)Cc2ccsc2)c1 | -0.0871%
CCC(=O)Nc1cccc(Nc2nc(Cl)nc(Nc3cccc(NC(=O)CC)c3)n2)c1 | 0.686%
CCN1C(=O)C(=Cc2ccc(N3CCCC3)cc2C)C(=O)N(CC)C1=S | 2.62%
CCN(CC)S(=O)(=O)c1ccc(N2CCCC2)c(C(=O)O)c1 | 1.07%
Cc1cc(CN(C)Cc2ccc(OCC(O)CN(C)Cc3ccccc3)cc2)n[nH]1 (configuration not stated) | 5.48% (active)
Cc1sc2nc(CN(C(=O)C3CC3)C3CCCC3)[nH]c(=O)c2c1C | 0.605%
CC(C)CC(C(=O)Nc1ccc(Cl)cc1)N1C(=O)c2ccccc2C1=O (configuration not stated) | -0.915%
CCCOC(=O)COc1ccc2c(C)cc(=O)oc2c1 | -0.0136%
COc1ccc(N2CCN(C(=O)c3ccc(Cn4c(=S)[nH]c5ccc(Br)cc5c4=O)cc3)CC2)cc1 | -0.211%
O=C(N/N=C\c1ccccc1)c1ccccn1 | -3.62%
CN1C(=O)c2ccc(NC(=O)CCn3c(=O)oc4ccccc43)cc2C1=O | -1.74%
COc1c(Cl)ccc(Cl)c1C(=O)Nc1cc(C)cc(C)c1 | 0.289%
COc1ccc(C2CC(c3ccccc3)n3ncnc3N2)cc1 (configuration not stated) | -0.25%
COc1cc(-c2cc(-c3ccccc3)nc3sc(C(=O)O)c(N)c23)cc(OC)c1OC | 0.0436%
N#Cc1ccc(C(=O)OCC(=O)Nc2ccc3[nH]c(=O)[nH]c3c2)cc1 | 0.615%
O=C(N/N=C\c1ccc(I)o1)c1ccc(Br)cc1 | 1.14%

SMILES | activation
CC1(c2ccccc2NC(=O)c2ccc([N+](=O)[O-])cc2)CC1 | 6.15% (active)
Cc1ccc(CN(C)Cc2nc3sc4c(c3c(=O)[nH]2)CCC4)o1 | 0.643%
Cc1nc2nc(SCc3c(F)cccc3Cl)nn2c(C)c1Cc1c(F)cccc1Cl | 0.427%
COCCN(C)Cc1ccc(OCC(O)CN(C)Cc2ccccc2)cc1 (configuration not stated) | 2.19%
CCN(CC)C1CCN(C(=O)c2cc(COc3ccc4ncccc4c3)on2)C1 (configuration not stated) | 5.71% (active)
CC(C)CC(C(=O)Nc1ccc([N+](=O)[O-])cc1)N1C(=O)c2ccccc2C1=O (configuration not stated) | 2.66%
CCN(CC)CCN1C(=O)C(=O)/C(=C(\O)c2ccc(Cl)cc2)C1c1ccc([N+](=O)[O-])cc1 (configuration not stated) | -0.703%
COc1ccc(NC(=O)CSc2nc3n[nH]c(C)c3c(=N)n2-c2ccccc2Cl)c(OC)c1 | 0.84%
N#C/C(=C/c1ccc(Br)o1)C(=O)NCCc1c[nH]c2ccccc12 | 0.189%
CC(C)=CCC/C(C)=C/C=N/Nc1ccc(S(N)(=O)=O)cc1[N+](=O)[O-] | 1%
CCSc1nnc(NC(=O)CSc2nc3ccccc3[nH]2)s1 | 0.0173%
COc1ccc(N2CCN(c3nc(Nc4ccc(C)c(Cl)c4)nc(N4CCCC4)n3)CC2)cc1 | -0.777%
O=C(O)C1CC=C(Cl)CC1C(=O)Nc1cccc([N+](=O)[O-])c1 (configuration not stated) | -0.78%
CCOCCCNC(=O)/C(C#N)=C/c1c(Oc2ccc(CC)cc2)nc2ccccn2c1=O | -7.56%
COc1ccc(CCNC(=S)Nc2c(C)n(C)n(-c3ccccc3)c2=O)cc1OC | 0.54%
CCOc1ccc(C(=O)Nc2nnc(CC)s2)cc1[N+](=O)[O-] | 7.7% (active)
Cc1ccc(C(=O)Nc2ccc(O)c(-c3nc4ccccc4o3)c2)cc1 | 1.96%
CCOC(=O)Cn1c(CNC(=O)c2ccco2)nc2ccccc21 | -1.37%
Cc1sc(NC(=O)Cc2ccc([N+](=O)[O-])cc2)c(C#N)c1-c1ccccc1 | -0.519%
CC(Nc1ccc(-c2cccc(C=O)c2)cn1)c1ccc(F)cc1 (configuration not stated) | 3.31%
COc1cc(C(=O)Nc2c3c(nn2-c2ccc(F)cc2)CSC3)cc(OC)c1OC | 1.91%
CCOC(=O)C1=C(c2ccccc2)S/C(=C2/C(=S)C(C)(C)N(C(C)=O)c3cc(C)c(C)cc32)S1 | 1.9%
c1ccc(Nc2nccc(Nc3ccc(N4CCOCC4)cc3)n2)cc1 | 2.16%

SMILES | activation
COc1cccc(NC(=O)CSc2nnc(-c3ccc(NS(C)(=O)=O)cc3)o2)c1 | 0.627%
O=C(O)CC(NC(=O)c1ccccc1)c1ccc(F)cc1 (configuration not stated) | -0.457%
COc1cccc(NC(=O)N2CCc3nc(-c4ccncc4)nc(N4CCCCC4)c3C2)c1 | -2.11%
CC(=O)Nc1ccc2c(c1)CN(Cc1ccccc1)CO2 | 1.47%
O=C(COc1ccc(S(=O)(=O)Nc2ccc(F)cc2)cc1)NC1CCCC1 | 1.64%
CCn1c(COc2ccccc2)nnc1Sc1ccc([N+](=O)[O-])cc1C=O | 8.41% (active)
CCCC1=C(C(=O)OCC)C(c2cccc(F)c2)C(C#N)=C(N)O1 (configuration not stated) | 0.841%
CC(C)CNC(=O)c1ccc(F)c(S(=O)(=O)N2CCOCC2)c1 | 1.07%
COCCNC(=O)c1cc2c(=O)n3ccccc3nc2n(CCc2ccccc2)c1=N | 4.99% (active)
COC(=O)C1=CN(CC2CCCO2)C=C(C(=O)OC)C1c1ccc(OC)c(O)c1 (configuration not stated) | 1.3%
O=C(N/N=C/c1cc(Cl)ccc1O)c1cc(-c2ccccc2)n[nH]1 | 5.58% (active)
O=C(Nc1cccc(N2CCC(NCc3ccon3)CC2)c1)c1cccnc1 | 5.91% (active)
COc1ccc(NC(=O)c2nn3c(C(F)(F)F)cc(-c4ccccc4)nc3c2Br)c(OC)c1 | 2.64%
CCOC(=O)N1CCN(C(=O)CSc2nnc(-c3ccc(OC)cc3)o2)CC1 | -0.713%
Cc1ccc(C)c(NC(=O)CN(c2cccc(C)c2C)S(C)(=O)=O)c1 | 0.883%
O=C(NC(=S)Nc1ccc(-c2nc3ncccc3o2)cc1)c1ccc(I)cc1 | -0.544%
COc1ccc(-c2cc(N)n(S(=O)(=O)c3ccccc3)n2)c(OC)c1 | 6.94% (active)
CCOc1ccccc1-c1cc(C(=O)N2CCOCC2)c2ccccc2n1 | 13.1% (active)
CCCC(=O)Nc1ccc(S(=O)(=O)N(Cc2ccsc2)C2CC2)cc1 | 0.722%
COc1ccc(NC(=S)N2CCN(S(=O)(=O)c3ccc(F)cc3)CC2)c(OC)c1 | 8.74% (active)
Nc1c([N+](=O)[O-])cc(Br)c2nsnc12 | 0.283%
CC1=C(C(=O)OCCc2ccccc2)C(c2ccc(Br)cc2)NC(=O)N1 (configuration not stated) | -1.85%
O=C(Nc1ccc2c(c1)OCO2)C(c1ccccc1)N(Cc1ccccc1)Cc1ccccc1 (configuration not stated) | -0.714%

SMILES | activation
COC(=O)c1c(OCc2cccnc2)cc(=O)n2c1CCN(C(C)CSC)CC2 (configuration not stated) | 0.107%
O=C1Cc2cc(S(=O)(=O)Nc3cccc(Cl)c3)cc3c2N1CCC3 | 5.26% (active)
N#Cc1ccc(C(=O)OCc2ccc(Br)cc2)cc1 | -1.47%
CCOc1cc(CNCc2c(C(=O)O)n(CC)c3cc(OC)ccc23)ccc1OC | -1.01%
O=C(CN1C(=O)c2ccc([N+](=O)[O-])cc2C1=O)NC(c1ccccc1)c1ccccc1 | 0.498%
CCCCN(C)Cc1cc(Br)ccc1OC | 0.319%
O=C(CSc1ccc(F)cc1)Nc1nccs1 | -0.169%
CC(C)CCSc1nc2c(c(=O)n1Cc1ccco1)C1(CCCCC1)Cc1ccccc1-2 | 16.5% (active)
COc1ccc(-c2nc3cc(Cl)ccc3c(=O)o2)cc1OC | -0.243%
CCOc1c(Cl)cc(CNCc2ccccc2)cc1OC | 5.18% (active)
CCCCc1ccc(NC(=O)COC(=O)c2ccc([N+](=O)[O-])o2)cc1 | -2.13%
COc1cc(/C=N/NC(=O)c2cccs2)cc(OC)c1OC | -1.73%
O=C(CN1C(=O)NC2(CCCCCC2)C1=O)Nc1ccc(S(=O)(=O)N2CCCC2)cc1 | 1.73%
CC(C(=O)NC1CCCC1)n1c2ccccc2c2cn[nH]c(=O)c21 (configuration not stated) | 0.687%
CCOc1cc(C2C3=C(CCCC3=O)NC3=C2C(=O)CCC3)ccc1OCc1ccc(F)cc1 | -0.184%
COc1ccc(C(=O)Nc2ccc(S(=O)(=O)NC(C)C)cc2)cc1 | 5.49% (active)
CC1CCCC(NCc2c(C(=O)O)n(Cc3ccc(F)cc3)c3ccccc23)C1C (configuration not stated) | 0.786%
Cc1ccc(C)c(CN2CCC(n3nccc3NC(=O)C(C)(C)C)CC2)c1 | 5.02% (active)
Cc1ccccc1NC(=O)CCS(=O)(=O)c1ccc2c(c1)OCC(=O)N2 | -0.0759%
CCN1/C(=C/c2ccc3cc(C)ccc3[n+]2CC)Sc2ccc(OC)cc21 | 1.84%
COC(=O)c1ccc2c(=O)nc3c(-c4ccccc4)n[nH]n3c2c1 | -1.93%
CN(C)c1cc(Oc2ccc(=O)[nH]n2)nc(N(C)C)n1 | 0.738%
CN(CC(=O)Nc1cccc(F)c1)C(=O)C1CCCCC1 | -0.0765%

From PubChem BioAssay AID1508602 (The Scripps Research Institute Molecular Screening Center, 2020)
